{"source": "PubChem BioAssay AID504833", "about": "(Johns Hopkins Ion Channel Center, 2011)", "note": "In all, about 2,500 compounds went through this assay and about 2,200 (88%) were called active. So high a share suggests a set chosen from earlier hits. Not all results are given here. A number with no mark means an inactive call.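 How the source made its calls: active means primary screen active, with duplicate mean activation above negative control mean plus 3 SD (cut at about 11% in these data); inactive means the rest.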", "data": [{"target": "High affinity choline transporter 1 (Homo sapiens) (UniProt Q9GZV3)", "sequence (Q9GZV3 whole entry, looked up)": "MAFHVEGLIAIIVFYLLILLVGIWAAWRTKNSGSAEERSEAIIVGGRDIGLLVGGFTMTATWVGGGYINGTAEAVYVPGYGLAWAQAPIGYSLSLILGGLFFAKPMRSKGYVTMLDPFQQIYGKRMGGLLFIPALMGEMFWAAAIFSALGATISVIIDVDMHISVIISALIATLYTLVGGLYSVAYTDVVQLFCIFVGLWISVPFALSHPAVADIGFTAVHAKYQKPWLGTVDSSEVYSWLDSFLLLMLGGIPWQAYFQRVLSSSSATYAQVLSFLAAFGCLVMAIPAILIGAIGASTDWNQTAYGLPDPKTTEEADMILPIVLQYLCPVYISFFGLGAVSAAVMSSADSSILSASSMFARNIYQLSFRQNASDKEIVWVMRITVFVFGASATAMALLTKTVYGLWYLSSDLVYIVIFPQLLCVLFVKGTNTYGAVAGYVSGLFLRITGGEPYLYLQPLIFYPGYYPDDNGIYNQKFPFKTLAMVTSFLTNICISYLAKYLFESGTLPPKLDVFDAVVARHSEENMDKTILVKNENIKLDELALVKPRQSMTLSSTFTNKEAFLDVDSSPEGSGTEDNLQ", "assay": "human choline transporter potentiators – cell-based, membrane potential dye, duplicate, confirmation (AID 504833)", "conditions": "CHT-expressing cells, membrane potential dye fluorescence (FDSS); at 10 µM; hits give high values; % of choline EC20–EC90 response window; HEK293 expressing CHT LV-AA mutant; choline added at its EC20", "values": [{"smiles": "O=C(C1=C(O)C(=O)N(Cc2ccccc2)C1c1ccco1)c1ccco1", "note": "(configuration not stated)", "activation": "9.6%"}, {"smiles": "O=C(COC(=O)C1CCN(S(=O)(=O)c2ccc3c(c2)OCCO3)CC1)Nc1ccccc1OC(F)F", "activation": "4.44%"}, {"smiles": "N#C/C(=C\\c1ccc(-c2cccc([N+](=O)[O-])c2)o1)C(=O)NCCN1CCOCC1", "activation": "15.6% (active)"}, {"smiles": "N#Cc1ccc(/C=C2\\CCn3c2nc2cc(C(=O)O)ccc2c3=O)cc1", "activation": "48.6% (active)"}, {"smiles": "COc1ccc(CC2c3cc(OC)c(OC)cc3CC[N+]2(C)CCC(=O)OCCCCCOC(=O)CC[N+]2(C)CCc3cc(OC)c(OC)cc3C2Cc2ccc(OC)c(OC)c2)cc1OC", "note": "(configuration not stated)", "activation": "35.7% (active)"}, {"smiles": "CC(Nc1nc(N2CCN(CCO)CC2)nc2ccccc12)c1ccccc1", "note": "(configuration not stated)", "activation": "24.3% (active)"}, {"smiles": "COc1ccc(C(O)(C2CCCCC2)C(CN2CCCC2)c2ccccc2)cc1", "note": "(configuration not stated)", "activation": "35.9% (active)"}, {"smiles": "CN(C)c1cc(N)c2ccccc2n1", "note": "(tested in a mixture with another compound)", "activation": "67.2% (active)"}, {"smiles": "CC(C)(C)Nc1nc(-c2ccccn2)nc2ccccc12", "activation": "57.4% (active)"}, {"smiles": "COc1cc2nc(N3CCN(C(=O)[C@@H]4CCCO4)CC3)nc(N)c2cc1OC", "activation": "43% (active)"}, {"smiles": "Cn1c(=O)n(C)c2cc(C(=O)Nc3ccc4c(c3)OCO4)ccc21", "activation": "43.2% (active)"}, {"smiles": "O=C(NCCC1=CCCCC1)C1CCN(Cc2cnn(-c3ccccc3)c2-n2cccc2)CC1", "activation": "29.7% (active)"}, {"smiles": "O=[N+]([O-])c1ccc(N2CCNCC2)cc1NCc1cccnc1", "activation": "52.9% (active)"}, {"smiles": "Cc1ccc(C(=O)C[n+]2cc(-c3ccccc3)n3c2CCCCC3)cc1", "activation": "43.1% (active)"}, {"smiles": "CCN1/C(=C/c2ccc3ccc(C)cc3[n+]2CC)Sc2ccccc21", "activation": "3.38%"}, {"smiles": "Cc1ccc(-n2c(SCC(=O)N3c4ccccc4Sc4ccccc43)nnc2-c2ccncc2)cc1", "activation": "21.6% (active)"}, {"smiles": "CCN1CCN(c2ccc([N+](=O)[O-])cc2C(=O)c2ccc(Cl)cc2)CC1", "activation": "50.4% (active)"}, {"smiles": "Cc1ccc(C(=O)c2ccc(N3CCN(C)CC3)c([N+](=O)[O-])c2)cc1", "activation": "9.27%"}, {"smiles": "CN(C)c1cc[n+](Cc2ccccc2)cc1", "activation": "50.2% (active)"}, {"smiles": "N=c1c2c3c(sc2ncn1N)CCCCC3", "activation": "42.9% (active)"}, {"smiles": "N=c1c2c3c(sc2ncn1CCCN1CCOCC1)CCCCC3", "activation": "72.9% (active)"}, {"smiles": "COc1ccc([N+](=O)[O-])cc1N(CC(O)CN(CC(C)C)CC(C)C)S(=O)(=O)c1ccc(C)cc1", "note": "(configuration not stated)", "activation": "37.9% (active)"}, {"smiles": "Cc1nc2ccccc2c2oc(C(=O)NCCCN3CCC(C)CC3)cc12", "activation": "13.8% (active)"}, {"smiles": "O=C(c1ccccc1F)N(Cc1ccccc1)Cc1ccccc1", "activation": "34.5% (active)"}, {"smiles": "CCN(CC)CCCNC(=O)c1cn(C)c2ccc(S(=O)(=O)N(C)C3CCCCC3)cc2c1=O", "activation": "32.9% (active)"}, {"smiles": "CCN(CC)CCC(c1cc(OC)c(OC)c(OC)c1)c1c(OC)cc(OC)c2c(-c3ccccc3)cc(=O)oc12", "note": "(configuration not stated)", "activation": "27.1% (active)"}, {"smiles": "COc1ccc(Nc2cc(C)nc(-n3nc(C)cc3C)n2)cc1", "activation": "12.6% (active)"}, {"smiles": "O=Cc1ccc(OCc2cn3ccccc3n2)cc1", "activation": "38.8% (active)"}, {"smiles": "Cc1cc2c(cc1C)[n+](C)cn2CC(O)COCC1CC=CCC1", "note": "(configuration not stated)", "activation": "80.5% (active)"}, {"smiles": "COc1ccccc1NC(=O)C1=C(C)Nc2nc3ccccc3n2C1c1cccs1", "note": "(configuration not stated)", "activation": "17.7% (active)"}, {"smiles": "Cc1cc(=O)oc2cc(OCCC[n+]3ccccc3)ccc12", "activation": "61.4% (active)"}, {"smiles": "O=C(CCC1CCN(C(=O)c2cccc(Cl)c2F)CC1)Nc1ccccc1", "activation": "24.5% (active)"}]}]}
